Z-score data for 35 molecules are collected here from PubChem BioAssay.

A number with no mark means an inactive call.

The assay is described as follows: viability profiling in MM1S myeloma cells – cell-based, resazurin fluorescence, basal, 24 h, PK04 Diversity Set, profiling panel (AID 1174).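 Further: MM1S multiple myeloma cell line; test concentration not given here.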 As to conditions: higher = more signal, called active from +8 up or from −8 down.
Take `COC(=O)[C@@]1(Cc2ccc(F)cc2)[C@H]2c3cc(C(=O)N(C)C)n(Cc4ccc(O)c(OC)c4)c3C[C@H]2CN1C(=O)c1ccccc1`: the z-score is 0.0463.

With `CO[C@H]1O[C@H](CO)[C@@H](OC(=O)Nc2cccc(F)c2)[C@H](OC(=O)Nc2ccccc2-c2ccccc2)[C@H]1OC(=O)Nc1ccccc1-c1ccccc1`, the z-score is -5.86.

For the molecule `C=C(CCCC)/C(=C/C[C@H](OC(C)=O)c1ccc(OCCO)cc1)c1cc(C(=O)OC)ccc1OC`, the z-score was -0.0396.

Take `COCCCNC(=O)[C@@]1(Sc2ccc(C)cc2)CC(=O)N(Cc2ccccc2Cl)[C@@H]1c1ccc(CO)cc1I`: the z-score was -3.21.

In the case of `COc1cccc(/C=C(\C#N)C(=O)Nc2c(C)n(C)n(-c3ccccc3)c2=O)c1`, the z-score is -1.82.

Consider `CS(=O)(=O)CCOC(=O)C1=CC(CCCO)=CC(C2CC2)N(Cc2cccc(OC(F)(F)F)c2)C=C1C(=O)OCCS(C)(=O)=O` (stereo not given), for which the z-score is 0.0932.

For `COc1ccc(C#Cc2ccc3c(c2)[C@]2(C(=O)N3)[C@H](C(=O)Nc3nc4ccccc4s3)[C@H]3C(=O)O[C@H](c4ccccc4)[C@H](c4ccccc4)N3[C@@H]2c2ccccc2OCCO)cc1`, the z-score is 0.303.

As for `C=C[C@@H](C)[C@@H](OC(=O)Nc1ccc(SC)cc1)c1ccc(OCCO)cc1`, the z-score is -0.682.

For the molecule `CC(=O)N1CC(C(O)C2C=CC3C(=O)NC(=O)C3N2Nc2ccc(Cl)cc2Cl)c2ccccc21` (stereo not given), the z-score was -0.731.

`CC(C)C[C@@H]1NC(=O)[C@H]2C[C@@H](C(=O)NCCCCCN)[C@@H](c3cccc(OCCO)c3)N2C1=O`: the z-score was -0.178.

Consider `C=C(/C(=C/C[C@@H](OC(C)=O)c1ccc(CO)o1)c1cc(C(=O)OC)ccc1OC)C(C)C`, for which the z-score is -0.912.

For `O=C1OCC=C[C@H]2OC34C=CCN(c5ccc6ccccc6c5)C(=O)[C@H]3N(CCCCCO)C(=O)[C@@H]4[C@@H]12` (stereo not given in full), the z-score was -0.818.

Consider `COC(=O)[C@@]1(Cc2ccccc2)[C@H]2c3cc(C(=O)N4CCCC4)n(CCSCCO)c3C[C@H]2CN1C(=O)c1ccccc1`, for which the z-score is -1.63.

On to `NC(=O)[C@@H]1[C@H]2C(=O)O[C@H](c3ccccc3)[C@H](c3ccccc3)N2[C@H](c2ccc(OCCO)cc2)[C@@]12C(=O)Nc1ccc(C#CCCO)cc12`, for which the z-score is -0.729.

As for `[N-]=[N+]=Nc1ccccc1C[C@]1(C(=O)NCc2ccccc2)COC(c2ccc(OCCCO)cc2)=N1`, the z-score is -5.51.

As for `CN1C(=O)[C@@]2(Cc3ccccc3)N=C(c3ccc(OCCCO)cc3)O[C@H]2c2ccccc21`, the z-score was -2.4.

As for `CCOC(=O)C[C@H]1[C@H](OC(=O)c2ccccc2-c2ccccc2)[C@@H](NC(=O)c2ccc3ccccc3n2)c2cc(OCCCO)ccc2N1C(=O)c1ccccc1`, the z-score was -0.042.

Turning to `Nc1cc(Br)ccc1C(=O)O`, the z-score was 1.11.

For the molecule `C=C(COC)C(=O)CC[C@@H](OC(=O)c1cccnc1)c1ccccc1OCCO`, the z-score is -3.09.

With `CCOC(=O)C1=C[C@@H](c2ccccc2)N(S(=O)(=O)c2ccc(C)cc2)[C@H]1c1ccccc1`, the z-score was -1.38.

Consider `CC(C)c1ccc(NN2C(C(O)Cc3ccccc3)C=CC3C(=O)N(c4ccccc4)C(=O)C32)cc1` (stereo not given), for which the z-score is -1.

In the case of `C=CCC(OC(C)=O)[C@@H]1[C@@H](N(Cc2ccc(-c3cccc(C(F)(F)F)c3)o2)C(=O)Cc2ccc(OC)cc2)c2cc(OCCCO)ccc2N1C(=O)Cc1ccc2ccccc2c1` (stereo not given in full), the z-score is 0.0919.

In the case of `COCCOC(=O)N1C(=O)[C@@]2(c3cc(C#CCNC(N)=O)ccc31)[C@H](c1ccc(O)cc1)N1[C@H](c3ccccc3)[C@H](c3ccccc3)OC(=O)[C@H]1[C@@H]2C(N)=O`, the z-score is -0.96.

For `C=CC1c2cc(O)c(OC)cc2CCN1Cc1ccc([N+](=O)[O-])o1` (stereo not given), the z-score was 0.336.

With `CC(=O)n1cc(C(O)C2C=CC3C(=O)N(c4ccccc4)C(=O)C3N2Nc2ccc(C(C)C)cc2)c2ccccc21` (stereo not given), the z-score was -1.12.

For the molecule `CO[C@H]1O[C@H](CO)[C@@H](OC(=O)c2ccc(Br)cc2)[C@@H]2OC(=O)[C@H](Cc3ccccc3)C/C=C/C[C@@H](Cc3ccccc3)C(=O)O[C@@H]12`, the z-score was -1.33.

In the case of `CN(C)CCCC[C@@H]1NC(=O)[C@@H]2C[C@H](C(=O)O)[C@H](c3cccc(OCCO)c3)N2C1=O`, the z-score is 0.472.

Consider `CCCCCCCCCCC(O)C1C=CC2C(=O)N(c3ccccc3)C(=O)C2N1Nc1ccccc1F` (stereo not given), for which the z-score is -0.361.

Consider `C=CCOC(=O)[C@H]1[C@@H]2C(=O)O[C@@H](c3ccccc3)[C@@H](c3ccccc3)N2[C@@H](c2ccc(OCCOC(=O)[C@H]3C[C@H]4C(=O)N[C@@H](CCCCNC(C)=O)C(=O)N4[C@H]3c3cccc(OCCO)c3)cc2)[C@]12C(=O)Nc1ccc(I)cc12`, for which the z-score is -0.682.

Turning to `Cc1ccc(F)cc1S(=O)(=O)N[C@@H]1CCN(Cc2cccc3[nH]ccc23)C1`, the z-score was -0.182.

On to `CC(C)C(=C=CC[C@@H](O)c1cccc(OCCO)c1)C[C@@H](O)c1ccccn1`, for which the z-score is 0.642.

Consider `[N-]=[N+]=NCc1ccccc1[C@H]1OC(c2ccc(OCCCO)cc2)=N[C@@]1(Cc1ccccc1)C(=O)NCCN1CCOCC1`, for which the z-score is -0.206.

For the molecule `C=CC[C@H](OC(=O)Nc1ccc(SC)cc1)c1ccc(OCCO)cc1`, the z-score was 0.819.

For `CN(C)C(=O)[C@@]1(Cc2ccccc2)COC(c2ccc(OCCCO)cc2)=N1`, the z-score was -0.403.

Turning to `NC(=O)[C@H]1[C@@H]2C(=O)O[C@@H](c3ccccc3)[C@@H](c3ccccc3)N2[C@@H](c2ccc(O)cc2)[C@]12C(=O)Nc1ccc(C#CC3=CCCCC3)cc12`, the z-score is -2.5.
